Screening data from PubChem.
The list is not random: actives were taken first. Their share in the collection is about 12%.
G9a block: G9a (human) methyltransferase inhibition; Q96KQ7; G9a H3K9 monomethylation, AlphaScreen, 2 h; Potency, µM (titrated, usually from 102 µM), without a hit: top-dose activity, negative = inhibition, most hits filed as inhibitors; hit rate 8.8% among 350,000; further: potency means the concentration at half of the fitted maximal effect; on the % scale 0 is the no-effect control and ±100 the full control effect; nearly all actives have a fitted effect of over 75% in size
Target sequence (Q96KQ7 913-1193 limits assumed): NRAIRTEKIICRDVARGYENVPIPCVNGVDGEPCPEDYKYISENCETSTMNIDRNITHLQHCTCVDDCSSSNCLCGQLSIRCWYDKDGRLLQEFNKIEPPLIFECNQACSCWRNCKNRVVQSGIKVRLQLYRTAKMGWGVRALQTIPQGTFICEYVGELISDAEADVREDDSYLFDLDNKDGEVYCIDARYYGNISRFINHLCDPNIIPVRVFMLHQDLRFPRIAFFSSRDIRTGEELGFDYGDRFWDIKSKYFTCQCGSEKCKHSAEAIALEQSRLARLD
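Quantitative HTS format: methyltransferase activity on a biotin-tagged H3K9 peptide is measured by AlphaScreen, using a rabbit anti-monomethyl-H3K9 antibody with streptavidin donor and anti-IgG acceptor beads. Final levels are 20 nM enzyme, 500 nM peptide, 20 uM SAM; 2 h RT.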
JMJD2A Tudor: JMJD2A Tudor domain (human) inhibition | O75164 | AlphaScreen JMJD2A-Tudor / H3K4me3 peptide binding | Potency, µM (titrated, usually from 114 µM), without a hit: at the highest dose activity change, negative = inhibition, most hits filed as inhibitors | hit rate 4.4% among 390,000 | AID 504339; further: potency means the concentration at half of the fitted maximal effect; on the % scale 0 is the no-effect control and ±100 the full control effect; nearly all actives have a fitted effect of over 50% in size
PLK1 PBD inh: PLK1 (human) polo-box domain binding inhibition; Plk1 PBD binding of FITC phosphopeptide, fluorescence polarization; Potency, µM, for the others: max response, negative = inhibition, actives largely listed as inhibitors; hit rate 2.8% among 360,000; further: potency means the concentration at half of the fitted maximal effect; series mostly up to about 57 µM; on the % scale 0 is the no-effect control and ±100 the full control effect; nearly all actives have a fitted effect of over 65% in size
HP1b binding inh: inhibitors of HP1-beta chromodomain binding to methylated histone tails; Potency, µM (titrated, usually from 114 µM), for the others: at the highest dose activity change, negative = inhibition, usual class: inhibitors; AID 540317; AlphaScreen HP1-beta / biotin-H3K9me3 peptide binding; hit rate 0.56% among 390,000; P83916; further: potency means the concentration at half of the fitted maximal effect; nearly all actives have a fitted effect of over 70% in size
Target sequence (P83916 whole entry, looked up): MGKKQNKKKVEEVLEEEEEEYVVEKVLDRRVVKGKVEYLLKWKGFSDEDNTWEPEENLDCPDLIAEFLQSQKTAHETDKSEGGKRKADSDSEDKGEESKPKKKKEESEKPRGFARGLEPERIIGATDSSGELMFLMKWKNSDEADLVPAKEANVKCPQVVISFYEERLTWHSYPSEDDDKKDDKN
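AlphaScreen: HP1-beta (50 nM) preformed 30 min with biotin-H3(1-18)K9me3 peptide (50 nM) in PBS pH 7.4, 0.01% Tween-20. Compound added for 30 min at RT, then streptavidin donor/nickel chelate acceptor beads (10 ug/mL) for 30 min.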
BAZ2B inh: inhibitors of human BAZ2B bromodomain; Potency, µM (top dose mostly 114 µM), for the others: top-dose activity change, negative = inhibition, hits mostly inhibitors; hit rate 4.4% among 360,000; AlphaScreen BAZ2B-H3K14Ac peptide displacement; Q9UIF8; further: potency means the concentration at half of the fitted maximal effect; on the % scale 0 is the no-effect control and ±100 the full control effect; nearly all actives have a fitted effect of over 60% in size
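AlphaScreen displacement of biotin-H3(5-23)K14Ac peptide (50 nM final) from BAZ2B (50 nM final) in PBS pH 7.4, 0.01% Tween-20; complex preformed 30 min RT, then compounds (top 110 uM) 30 min RT, beads 20 min dark.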
PI5P4K alpha inh: inhibitors of human PI5P4K alpha; hit rate 1.2% among 330,000; max response, %; P48426; PI5P4Kalpha enzyme, ADP-Glo luminescence, 60 min; hits give low values; active means max response of -50% or lower; inconclusive means between -30% and -50%; inactive means -30% or higher; further: value at the top dose of about 77 µM; on the % scale 0 is the no-effect control and ±100 the full control effect
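PI5P4Kalpha ADP-Glo assay; 5 microM ATP final; 60 min RT reaction; HEPES pH 7.4/EGTA/CHAPS, 5% DMSO; controls lacking substrate or enzyme; luminescent end-point.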
Numbers without * were called inactive; ? = inconclusive; . = not tested or not shown; [ ] = remark or other dose. Unless noted, the call rests on the fitted dose curve; in most records, active means well fitted curve in the direction sought with a large enough effect; inconclusive means small, poorly fitted or top-dose-only effect, or another doubt; inactive means no such curve, though single readings can be large; an effect the other way counts as inactive or inconclusive.

SMILES | G9a block | JMJD2A Tudor | PLK1 PBD inh | HP1b binding inh | BAZ2B inh | PI5P4K alpha inh
CNC(=O)C1CCC(Cn2c(=O)c3sccc3n(CC(=O)NCc3ccc(F)cc3)c2=O)CC1 (centres undefined) | 8%[59 µM] | 3% | . | 63% | 1% | .
Cc1ccccc1N/N=C/c1sc(=O)n(Cc2cccc(C(=O)O)c2)c1Cl | -136%[59 µM] | 10µM* | 27µM* | -22% | 45µM* | ?
CCOC(=O)c1cccc(-n2nnc3c(sc4nc(C)c(Br)c(C)c43)c2=O)c1 | 0%[59 µM] | ? | . | 28% | -7% | .
COc1ccc2c(c1)CC/C(=C\C=C\c1ccccc1OC)C2=O | 7.9µM* | -15% | -28% | 16% | 8% | 0
COc1cccc(CN(C)Cc2c(O)ccc3ccccc23)c1 | 8.9µM* | -6% | 17µM* | 5% | 3% | -1
CC(C)Cn1c(-c2ccccc2F)n[nH]c1=S | 1.4µM* | 4µM* | -19% | -14% | 16% | 1
CC(C)C1C(=O)N(Cc2cn(CCC3OCCO3)nn2)CCS(=O)(=O)N1Cc1ccc(-c2ccc(F)cc2)cc1 (centres undefined) | . | . | -6% | . | . | 7
Cc1ccc(C(=O)Nc2c(C)cc(C)c3cccnc23)cc1 | 20% | 46% | 2% | 85% | 30% | 3
COC(=O)c1ccccc1NC(=O)Cn1cnc2sc(C)c(S(=O)(=O)N3CCC(C)CC3)c2c1=O | -4%[59 µM] | -12% | . | 16% | 6% | .
Cc1cccc(N2CCN(C(=O)C(C)C)CC2)c1C | -21% | -10%[11.4 µM] | 30µM* | -1% | 8% | -8
COC(=O)c1ccc(N)c(N=CC2=C(O)CC(C)(C)CC2=O)c1 | 13%[59 µM] | ? | -1% | -9% | ? | -10
Cc1cc2c(s1)c1cnn(Cc3ccc(Br)cc3)c(=O)c1n2C | . | -33% | . | . | . | .
O=C(CSc1nnc(-c2cccc(S(=O)(=O)N3CCCC3)c2)n1-c1ccccc1)Nc1ccc(C(=O)O)cc1 | ? | ? | 75µM* | 8% | 50µM* | ?
CCOc1ccc(NS(=O)(=O)c2ccc3[nH]cc(C(=O)N(C)C4CCCCC4)c(=O)c3c2)cc1 | ? | -11% | . | 14% | -16% | .
COc1ccc2c(C)cc(SCC(=O)Nc3nsc(-c4ccc(C)cc4)n3)nc2c1 | 2% | -22% | -2% | 52% | -3% | -2
CCN(CC)c1ccc(NC(=O)COCc2cc(-c3ccc4c(c3)OCO4)on2)c(C)c1 | 4.5µM* | 20µM* | . | ? | 22µM* | .
N#C/C(=C/c1cc(Cl)c(O)c(Cl)c1)C(=O)N1CCCCC1 | 27%[59 µM] | -14% | -7% | 26% | -4% | -94*
Cc1ccc(-c2nnc(SCC(=O)NC3CCCC3)nc2-c2ccc(C)cc2)cc1 | -33%[59 µM] | -24% | . | 18% | -16% | .
Cc1ccc(C(=O)Oc2csc(=S)n2C(=O)c2ccc(C)cc2)cc1 | 1.1µM* | ? | 3µM* | -7% | ? | .
Cc1ccc(C)c(CS(=O)(=O)c2cn(CC(=O)N(C(C)C)C(C)C)c3ccccc23)c1 | -6%[59 µM] | 12% | . | 43% | 4% | .
CCCOc1ccc(-c2cccc(NS(=O)(=O)c3cc(OC)ccc3OC)c2)nn1 | 7.9µM* | -24% | . | -24%[57 µM] | -4% | .
Cc1ccc(S(=O)(=O)CCC(=O)Nc2ccc3c(c2)OCO3)cc1 | 18%[12.7 µM] | -8% | -2% | 7% | 4% | 0
CN(C)CCCN(C(=O)c1ccc2c(c1)CCCC2)c1nc2c(F)cccc2s1 | ? | 45µM* | -12% | ? | ? | -3
CCCc1sc(N2CCCC(C(N)=O)C2)nc1-c1ccccc1 (centres undefined) | -94% | 28µM* | 24µM* | ? | ? | -1
O=C(O)CCC/C=C\CC1C2CCC(O2)C1CNNC(=O)Nc1ccccc1 (centres undefined) | 21%[59 µM] | . | . | . | . | .
O=C(Nc1cc(-c2ccc(Cl)cc2)no1)c1ccc(F)cc1 | -10%[59 µM] | -8% | . | 49% | 0% | .
CCC(=O)N(CCC(c1ccco1)C(C)C)Cc1ccccc1 (centres undefined) | . | 79µM* | ? | 0% | 4% | -3
O=C(COC(=O)CCc1nc2ccccc2s1)NC(=O)NCc1ccco1 | -1% | -33% | -16% | -9% | 50µM* | -3
CC(C)CC(=O)Nc1ccc(S(=O)(=O)Nc2cc3c(cc2N2CCOCC2)n(C)c(=O)c(=O)n3C)cc1 | ? | -12% | . | 31% | -17% | .
